A selection: hits, their analogues and other compounds. The true share with any hit is near 1.6%.
Rce1 inh: blocks yeast Ras-converting enzyme. Q03530. yeast membranes, quenched prenylated peptide cleavage fluorescence. calls only. 0.27% of 290,000 active. AID 2563;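 active = fall in fluorescence gain of 50% or more versus controls, with final raw signal at or below 3038400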
NALP1 inh: inhibitors of NALP1 inflammasome in yeast; S. cerevisiae NALP1/ASC/caspase-1 growth, X-gal OD620, 72 h; inhibition, % at 10 µM; 0.61% of 280,000 active; AID 2071; in the data active = inhibition mostly above about 24%, no sharp cut-off; inactive = mostly below about 32%
NALP3 yeast inh: NALP3 inhibition in yeast; 0.39% of 330,000 active; AID 2825; Yeast reconstituted NLRP3/ASC/caspase-1, beta-gal luminescence, 24 h; inhibition, % at 10 µM;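 active = inhibition of 50% or more; inactive = inhibition below 50%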
PERK inh: blocks human PERK kinase; 0.17% of 220,000 active; CHO PERK-DD fusion, SEAP luminescence translation reporter; inhibition, % at 5.6 µM; Q9NZJ5; AID 1416;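 active = inhibition above the mean inhibition of all tested compounds plus 3 SD, set separately per screening campaign, cut at about 2.9% in these data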;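 note: PERK kinase domain activated by AP20187 dimerizer at 100 nM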
Target sequence (Q9NZJ5 whole entry, looked up, the tested form may be a part): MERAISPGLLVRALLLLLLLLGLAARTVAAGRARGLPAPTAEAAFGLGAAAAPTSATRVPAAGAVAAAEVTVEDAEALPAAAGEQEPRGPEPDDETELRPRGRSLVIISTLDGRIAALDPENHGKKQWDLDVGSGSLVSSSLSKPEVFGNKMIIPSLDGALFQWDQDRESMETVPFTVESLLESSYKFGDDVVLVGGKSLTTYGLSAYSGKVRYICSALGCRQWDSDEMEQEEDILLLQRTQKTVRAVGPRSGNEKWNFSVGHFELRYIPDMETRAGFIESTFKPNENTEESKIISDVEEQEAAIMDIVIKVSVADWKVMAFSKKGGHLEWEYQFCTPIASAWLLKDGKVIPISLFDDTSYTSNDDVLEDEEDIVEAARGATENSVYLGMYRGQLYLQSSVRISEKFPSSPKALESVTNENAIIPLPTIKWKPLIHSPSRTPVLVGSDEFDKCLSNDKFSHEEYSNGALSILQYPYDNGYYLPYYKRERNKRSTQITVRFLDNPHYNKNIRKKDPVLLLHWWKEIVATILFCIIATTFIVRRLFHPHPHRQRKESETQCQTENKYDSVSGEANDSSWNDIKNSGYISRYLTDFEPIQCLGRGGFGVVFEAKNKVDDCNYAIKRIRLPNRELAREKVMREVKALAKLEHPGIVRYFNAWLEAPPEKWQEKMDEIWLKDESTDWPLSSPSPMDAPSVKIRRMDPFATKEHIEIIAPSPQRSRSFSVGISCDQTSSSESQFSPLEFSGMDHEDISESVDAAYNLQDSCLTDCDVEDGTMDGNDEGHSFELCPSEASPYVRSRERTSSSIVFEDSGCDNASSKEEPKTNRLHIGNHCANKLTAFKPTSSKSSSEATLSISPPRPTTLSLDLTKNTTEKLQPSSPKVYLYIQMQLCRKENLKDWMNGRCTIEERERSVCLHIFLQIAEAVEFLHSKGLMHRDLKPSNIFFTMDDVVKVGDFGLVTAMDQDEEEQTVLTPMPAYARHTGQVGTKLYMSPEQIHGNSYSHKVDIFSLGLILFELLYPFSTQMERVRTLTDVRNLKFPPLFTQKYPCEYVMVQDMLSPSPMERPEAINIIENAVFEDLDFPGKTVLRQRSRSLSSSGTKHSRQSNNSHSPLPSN
Yeast superoxide: lowers age-related superoxide in aged yeast cells; S. cerevisiae aged cells, superoxide DHE fluorescence; active compounds read low; superoxide response (% of plate mean), % at 10 µM; 0.18% of 330,000 active;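 active = superoxide response under a set limit, about three screen SD below normal, cut at about 65% in these data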;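 note: yeast aged for seven days with compound at 30 °C before DHE staining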
V-ATPase pHluor: yeast V-ATPase proton transport regulation by pHLuorin | response, % at 10 µM | S. cerevisiae, pHLuorin cytosolic pH fluorescence | 0.37% of 350,000 active | AID 504577; in the data active = response mostly above about 7.3%, no sharp cut-off; inactive = mostly below about 5.4%; note: actives read high
VATPase regulator: regulators of yeast V-ATPase proton transport; response, % at 10 µM; shares compounds with V-ATPase pHluor; 2% of 980 active; S. cerevisiae pHLuorin cytosolic pH; in the data active = response above about 24%
Each line names hits and unclear results; the compound was inactive in the other large screens (follow-up assays come after a bar, where shown).

CCc1ccc(/C=C/c2c([N+](=O)[O-])c(=O)n(C)c(=O)n2C)cc1	none (no result: PERK inh)
COC(=O)Cn1c(=O)cnc2ccccc21	none
COc1ccc(C(C)(C)C)cc1NC(=O)c1ccc2ncsc2c1	none (no result: PERK inh)
Cc1ccccc1N1CCN(C2=NC(=O)/C(=C/c3cn[nH]c3-c3ccccc3)S2)CC1	V-ATPase pHluor 8.3 | VATPase regulator inactive
CCN(CC)C(=O)c1cc2cc([N+](=O)[O-])ccc2s1	V-ATPase pHluor 19 | VATPase regulator inactive
COC(=O)c1ccccc1NCCO	none
C[C@H]1CCCCO[C@H](CN(C)Cc2ccc(C(=O)O)cc2)[C@@H](C)CN([C@@H](C)CO)C(=O)c2cc(NS(=O)(=O)c3cn(C)cn3)ccc2O1	none (no result: Rce1 inh, NALP1 inh, NALP3 yeast inh, PERK inh, Yeast superoxide)
NS(=O)(=O)c1cccc(NC(=O)CSc2nnc(-c3ccccc3)o2)c1	none (no result: Rce1 inh, NALP1 inh, PERK inh) | VATPase regulator inactive
Cc1c(C(=O)NN)nn(-c2ccc(Cl)cc2)c(=O)c1C#N	none | VATPase regulator inactive
Fc1ccccc1CCNc1c2c(nc3ncnn13)CCCC2	none
CCN(CC)CCNC(=O)c1cc2c(-c3ccc(Cl)cc3)nn(C)c2s1	none
COc1cccc(CNC(=O)CCC2CCCN(C(=O)c3ccc(C)nc3)C2)c1 (stereo unspecified)	V-ATPase pHluor 9.9 | VATPase regulator inactive
O=C(CCCN1C(=O)/C(=C/c2ccccc2Cl)SC1=S)NNC(=O)c1ccncc1	none
CC(=O)NC(C)CCc1ccccc1 (stereo unspecified)	none
NC(=O)c1ccccc1OCC(=O)Nc1ccc2c(c1)OCCO2	V-ATPase pHluor 7.3 (no result: Rce1 inh, NALP1 inh, PERK inh, Yeast superoxide) | VATPase regulator inactive
O=C(O)CC(CNS(=O)(=O)c1ccccc1)c1ccccc1 (stereo unspecified)	V-ATPase pHluor 7.1 | VATPase regulator inactive
CNC(=S)N=Nc1c(O)[nH]c2ccccc12	none (no result: NALP3 yeast inh)
NS(=O)(=O)c1ccc(CCNC(=O)CSc2nc3ccsc3c(=O)n2Cc2ccccn2)cc1	none (no result: Rce1 inh, NALP1 inh, NALP3 yeast inh, PERK inh, Yeast superoxide)
C[C@H]1CCCCO[C@H](CN(C)C(=O)C2CCCCC2)[C@@H](C)CN([C@@H](C)CO)C(=O)c2cc(NC(=O)NC3CCCCC3)ccc2O1	none (no result: Rce1 inh, NALP1 inh, NALP3 yeast inh, PERK inh, Yeast superoxide)
O=c1ccc(OCCOc2ccccc2)nn1-c1ccccc1	V-ATPase pHluor 15 | VATPase regulator inactive
CSc1cccc(NC(=S)N2CCC(c3ccccc3)C2)c1 (stereo unspecified)	none (no result: PERK inh)
Cc1ccc(N2CC(C(=O)Nc3cc(S(=O)(=O)N4CCCCC4)ccc3C)CC2=O)cc1 (stereo unspecified)	none (no result: Rce1 inh, NALP1 inh, NALP3 yeast inh, PERK inh, Yeast superoxide)
COc1ccc2nc(NC(=O)CSc3nc4ccccc4o3)sc2c1	V-ATPase pHluor 11.7 | VATPase regulator inactive
Cc1ccc(S(=O)(=O)Nc2cnc3ccccc3c2)cc1	V-ATPase pHluor 9.9 | VATPase regulator inactive
O=C(O)CNC(=O)C(c1ccccc1)c1ccccc1	V-ATPase pHluor 11.4 (no result: NALP1 inh) | VATPase regulator inactive
O=C(O)CN(c1cccc(C(F)(F)F)c1)S(=O)(=O)c1ccccc1	V-ATPase pHluor 8.6 | VATPase regulator inactive
C=CCN(c1ccccc1)S(=O)(=O)c1cccc(C(=O)Nc2nnc(SCC)s2)c1	V-ATPase pHluor 11 | VATPase regulator inactive
COc1cc(-c2nc(-c3cccc(C)c3)no2)cc(OC)c1OC	V-ATPase pHluor 8.1 | VATPase regulator inactive
C[C@H]1CN([C@@H](C)CO)C(=O)c2cc(Br)cnc2O[C@@H]1CN(C)S(=O)(=O)c1cn(C)cn1	none (no result: Rce1 inh, NALP1 inh, NALP3 yeast inh, PERK inh, Yeast superoxide)
O=C(COC(=O)c1c(Cl)cccc1Cl)NCC1CCCO1 (stereo unspecified)	V-ATPase pHluor 12 (no result: PERK inh) | VATPase regulator inactive
Cc1ccc(NC(=O)COc2cccnc2[N+](=O)[O-])cc1S(=O)(=O)N1CCCCC1	V-ATPase pHluor 57 | VATPase regulator inactive
O=C(CN1Cc2ccccc2C1=O)Nc1ccc2c(c1)OCCO2	V-ATPase pHluor 10.9 (no result: PERK inh) | VATPase regulator inactive
CCOC(=O)C1=CN(CC)CCC1=O	none (no result: Rce1 inh, NALP1 inh, NALP3 yeast inh, PERK inh, Yeast superoxide)
Cc1ccc(S(=O)(=O)N2CCC(C(=O)N/N=C/c3cccn3C)CC2)cc1	V-ATPase pHluor 11 (no result: Rce1 inh, NALP1 inh, PERK inh) | VATPase regulator inactive
COc1cc(OC)c(N(C)S(=O)(=O)c2cccc(C(=O)OCC(=O)N(C)Cc3ccccc3)c2)cc1Cl	none (no result: Rce1 inh, NALP1 inh, NALP3 yeast inh, PERK inh, Yeast superoxide)
COc1ccc(S(=O)(=O)N2CCN(Cc3c[nH]c4ccccc34)CC2)cc1	V-ATPase pHluor 7.8 | VATPase regulator inactive
COc1ccc(C/C(C)=N/NC(=O)c2ccc(Cl)cc2)cc1	V-ATPase pHluor 104.7 | VATPase regulator inactive
COc1ccc(-n2c(C)cc(C(=O)CN3C(=O)NC4(CCCc5sccc54)C3=O)c2C)cc1 (stereo unspecified)	V-ATPase pHluor 10.4 (no result: Rce1 inh) | VATPase regulator inactive
CCOC(=O)c1nnn2c1nc(N1CCCCC1)c1ccccc12	none
CC1(C)CC(=O)C(C(C2=C(O)CC(C)(C)CC2=O)c2cccs2)C(=O)C1 (stereo unspecified)	V-ATPase pHluor 10.7 | VATPase regulator 35.5
CCCCCCCC[n+]1cccc(C(=O)N(CC)CC)c1	none
CC1=C(C(=O)Nc2cc(C(=O)NCc3ccccc3)ccc2C)SCCO1	V-ATPase pHluor 55 (no result: Rce1 inh, NALP1 inh, NALP3 yeast inh, PERK inh, Yeast superoxide) | VATPase regulator inactive
CSCCC1NC(=O)C(C(C)=NNC(N)=O)=C1O (stereo unspecified)	none (no result: Rce1 inh, NALP1 inh, NALP3 yeast inh, PERK inh, Yeast superoxide)
CCN(CC)CCNC(=O)c1cc2c(-c3cccc(OC)c3)nn(C)c2s1	none (no result: PERK inh)
COc1ccc2nc3n(c(=O)c2c1)-c1ncccc1C(=O)NC3C (stereo unspecified)	none (no result: Rce1 inh, NALP1 inh, NALP3 yeast inh, PERK inh, Yeast superoxide)
CN1OC[C@@H]2CN(S(=O)(=O)c3cccc4ccccc34)[C@H](c3ccc(-c4cccnc4)cc3)C[C@@H]21	none (no result: Rce1 inh, NALP1 inh, NALP3 yeast inh, PERK inh, Yeast superoxide)
O=C(c1cccs1)N1C[C@@H](n2cc(-c3ccc(F)cc3)nn2)[C@H](O)C[C@@H]1c1ccccc1	none (no result: Rce1 inh, NALP1 inh, NALP3 yeast inh, PERK inh, Yeast superoxide)
Cc1c(C(=O)Nc2ccccc2F)cnn1-c1ccccc1	none (no result: PERK inh)
COc1ccccc1C(CC(=O)N1CCCC1)c1ccc2c(c1)OCO2 (stereo unspecified)	V-ATPase pHluor 6.8 | VATPase regulator inactive
Cc1ccsc1CN1CC(=O)N(c2c(C)cccc2C)C1=S	V-ATPase pHluor 7.4 | VATPase regulator inactive
O=C(O)CCCCCCNS(=O)(=O)c1ccccc1	none
O=C(Nc1cc2c(cc1Br)OCCCO2)c1cccnc1	V-ATPase pHluor 9.4 (no result: Rce1 inh, PERK inh) | VATPase regulator inactive
O=C(Nc1cc2c(cc1Br)OCCCO2)c1ccccc1	none
Cc1cc(C)n(CCCNC(=O)c2ccc(S(=O)(=O)NCc3ccco3)cc2)n1	none (no result: NALP1 inh)
CCOC(=O)Cn1c(S(=O)(=O)Cc2ccc(Cl)cc2)nc(-c2ccccc2)c1-c1ccccc1	none
Cc1ccc(CNCCCn2cnc(C(=O)Nc3ccc(C)c(C)c3)n2)o1	none (no result: Rce1 inh, NALP1 inh, NALP3 yeast inh, PERK inh, Yeast superoxide)
CCOc1cc2[nH]c(=S)n(C3CC3)c(=O)c2cc1OCC	V-ATPase pHluor 12 | VATPase regulator inactive
CCOC(=O)Cn1c(-c2ccc(Cl)nc2)nc2ccccc21	none | VATPase regulator inactive
Cc1cc(C)c(S(=O)(=O)N2CCN(C(=O)c3ccc(-n4nc(C)c(Cl)c4C)cc3)CC2)c(C)c1	none (no result: Rce1 inh, NALP1 inh, NALP3 yeast inh, PERK inh, Yeast superoxide)
Cc1ccc(C(=O)OCC(=O)N2CCC(C)CC2)cc1S(=O)(=O)N1CCOCC1	none (no result: Rce1 inh, NALP1 inh, NALP3 yeast inh, PERK inh, Yeast superoxide)
CCOC(=O)c1c(C)[nH]c(C)c1C(=O)COC(=O)/C=C/c1ccc(OC(F)F)cc1	V-ATPase pHluor 10 | VATPase regulator inactive

Assay outcomes as filed in PubChem BioAssay.
